PubChem BioAssay (Tox21)
Several values for one entry are separate records, joined by “and”; a condition that tells them apart may be missing. Equal values may be shown once. Records with an inconclusive call do not appear. Some compounds were tested as several samples or in several runs, with calls that do not always agree. Activity calls are given as the source filed them. Unless noted, calls follow the shape of the dose curve; as a rule, active = well fitted curve in the direction sought with a large enough effect in the repeat runs; inconclusive = weak or mixed curves; inactive = no such curve, though single readings can be large; an effect the other way counts as inactive or inconclusive.

Legend:
[1] = molecular target: Luciferin 4-monooxygenase (Photinus pyralis) (UniProt P08659); assay: qHTS assay to identify small molecule inhibitors of firefly luciferase (AID 1224835); also: nearly all actives have a fitted effect of over 25% in size; also: potency is read from the fitted curve at half-maximal effect
Chain of Luciferin 4-monooxygenase (Photinus pyralis) (P08659 whole entry, looked up): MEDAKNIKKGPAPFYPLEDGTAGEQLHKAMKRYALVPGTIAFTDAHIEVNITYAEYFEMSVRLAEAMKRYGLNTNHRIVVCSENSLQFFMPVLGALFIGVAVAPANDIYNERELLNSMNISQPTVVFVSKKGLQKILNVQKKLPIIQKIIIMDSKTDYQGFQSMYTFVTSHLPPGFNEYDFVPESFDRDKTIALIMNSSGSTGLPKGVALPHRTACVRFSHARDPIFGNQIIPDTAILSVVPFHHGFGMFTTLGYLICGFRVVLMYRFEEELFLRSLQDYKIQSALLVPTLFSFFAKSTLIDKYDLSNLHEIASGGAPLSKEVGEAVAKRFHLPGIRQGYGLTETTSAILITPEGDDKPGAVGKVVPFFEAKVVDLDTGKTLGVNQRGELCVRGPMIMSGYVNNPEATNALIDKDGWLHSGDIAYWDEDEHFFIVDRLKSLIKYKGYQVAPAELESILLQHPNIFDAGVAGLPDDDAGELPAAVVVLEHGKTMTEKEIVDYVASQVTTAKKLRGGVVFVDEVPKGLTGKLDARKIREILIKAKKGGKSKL
How it was run: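 Inhibition of purified Photinus luciferase is measured by luminescence. Substrate levels (D-luciferin, ATP) sit at their KM values. Each compound is tested in a concentration series.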

[2] = qHTS assay to identify small molecule agonists of the constitutive androstane receptor (CAR) signaling pathway - cell viability counter screen (AID 1224836); also: nearly all actives have a fitted effect of over 45% in size; also: potency is read from the fitted curve at half-maximal effect
How it was run: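 Double-stable HepG2 hepatoma cells (hCAR plus CYP2B6-2.2kb) are treated for 23 h at 37 C with test compounds in 15-point concentration series. PK11195 at 0.75 uM final is co-added. Cell viability is quantified by CellTiter-Fluor.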

[3] = qHTS assay to identify small molecule antagonists of the constitutive androstane receptor (CAR) signaling pathway - cell viability counter screen (AID 1224837); also: nearly all actives have a fitted effect of over 45% in size; also: potency is read from the fitted curve at half-maximal effect
How it was run: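 In quantitative HTS format, compounds at 15 concentrations were applied to HepG2 cells double-transfected with hCAR and CYP2B6-2.2kb under 50 nM CITCO stimulation; live-cell protease activity was read after 23 hr via CellTiter-Fluor.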

[4] = molecular target: Nuclear receptor subfamily 1 group I member 3 (Homo sapiens) (UniProt Q14994); assay: qHTS assay to identify small molecule antagonists of the constitutive androstane receptor (CAR) signaling pathway (AID 1224838); also: nearly all actives have a fitted effect of over 40% in size; also: potency is read from the fitted curve at half-maximal effect
Chain of Nuclear receptor subfamily 1 group I member 3 (Homo sapiens) (Q14994 whole entry, looked up): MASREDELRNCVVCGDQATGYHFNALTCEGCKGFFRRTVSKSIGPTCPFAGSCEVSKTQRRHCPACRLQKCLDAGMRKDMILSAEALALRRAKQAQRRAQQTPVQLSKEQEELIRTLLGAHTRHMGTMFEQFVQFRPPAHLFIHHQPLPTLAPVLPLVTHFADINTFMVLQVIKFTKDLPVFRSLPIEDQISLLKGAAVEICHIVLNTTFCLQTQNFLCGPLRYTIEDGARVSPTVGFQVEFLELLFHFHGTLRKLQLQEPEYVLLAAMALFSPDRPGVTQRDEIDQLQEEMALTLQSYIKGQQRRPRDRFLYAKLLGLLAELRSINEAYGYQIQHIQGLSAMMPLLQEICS
How it was run: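 CITCO-stimulated (50 nM final) HepG2 cells stably transfected with hCAR and CYP2B6-2.2kb luciferase were exposed to compounds at 15 concentrations for 24 h at 37 C/5% CO2. A luciferase reagent was added and luminescence recorded after 30 min.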

[5] = qHTS assay to identify small molecule antagonists of the estrogen related receptor signaling pathway with the pleiotropic PPARgamma coactivator (PGC) from Tox21 10K library - cell viability counter screen (AID 1224840; active = well fitted cell-killing curve with a large enough effect in the repeat runs, not every such curve was filed as active; also: nearly all actives have a fitted effect of over 40% in size; also: potency is read from the fitted curve at half-maximal effect)
How it was run: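 Viability counter screen, PGC/ERR cells: 17.5 h compound exposure at 37 C, CellTiter-Fluor fluorescence endpoint.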

[6] = qHTS assay to identify small molecule antagonists of the estrogen related receptor signaling pathway with the pleiotropic PPARgamma coactivator (PGC) from Tox21 10K library (AID 1224841; call rule not given here; also: actives are mostly falling curves and most rising ones were filed inactive; nearly all actives have a fitted effect of over 50% in size; also: potency is read from the fitted curve at half-maximal effect)
How it was run: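 In the PGC/ERR line, DMSO solutions of test chemicals are pin-delivered to 2,000 cells/well six hours after dispensing. Following eighteen hours' incubation, One-Glo reagent is added and luminescence recorded.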

[7] = qHTS assay to identify small molecule agonists of the estrogen related receptor signaling pathway with the pleiotropic PPARgamma coactivator (PGC) from Tox21 10K library (AID 1224842); also: nearly all actives have a fitted effect of over 15% in size; also: potency is read from the fitted curve at half-maximal effect
How it was run: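 Luminescence from One-Glo (30 min, room temperature) measured after PGC/ERR cells had 18 h at 37 C with pinned compound (23 nL in DMSO). Cells had been seeded at 2,000 per well and pre-incubated 6 h.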

[8] = molecular target: Thyrotropin receptor (Homo sapiens) (UniProt P16473); assay: qHTS assay to identify small molecule agonists of the thyroid stimulating hormone receptor (TSHR) signaling pathway (AID 1224843; calls by dose curve; also: nearly all actives have a fitted effect of over 45% in size)
Chain of Thyrotropin receptor (Homo sapiens) (P16473 whole entry, looked up): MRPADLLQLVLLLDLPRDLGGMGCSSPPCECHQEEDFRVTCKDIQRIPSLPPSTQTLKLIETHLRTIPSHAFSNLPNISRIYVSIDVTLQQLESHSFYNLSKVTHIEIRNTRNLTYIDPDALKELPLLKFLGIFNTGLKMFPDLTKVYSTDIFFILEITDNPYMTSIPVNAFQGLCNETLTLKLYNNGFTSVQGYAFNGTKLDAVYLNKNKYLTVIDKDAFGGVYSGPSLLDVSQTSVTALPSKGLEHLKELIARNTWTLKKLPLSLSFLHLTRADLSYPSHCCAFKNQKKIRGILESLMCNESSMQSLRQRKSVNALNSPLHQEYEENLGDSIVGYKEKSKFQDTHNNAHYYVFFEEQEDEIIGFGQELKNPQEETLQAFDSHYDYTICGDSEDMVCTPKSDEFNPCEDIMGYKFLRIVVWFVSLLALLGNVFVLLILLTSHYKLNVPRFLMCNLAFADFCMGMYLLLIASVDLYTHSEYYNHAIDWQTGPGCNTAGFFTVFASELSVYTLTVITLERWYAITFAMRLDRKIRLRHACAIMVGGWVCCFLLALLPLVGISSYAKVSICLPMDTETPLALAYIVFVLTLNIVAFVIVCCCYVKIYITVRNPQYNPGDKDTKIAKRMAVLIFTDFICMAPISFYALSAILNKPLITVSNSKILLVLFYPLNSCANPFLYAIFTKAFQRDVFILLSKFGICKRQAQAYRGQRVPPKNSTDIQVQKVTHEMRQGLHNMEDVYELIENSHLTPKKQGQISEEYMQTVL
How it was run: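 A cell-based cAMP HTRF format was run in TSHR-transfected HEK293 cells, 800 per well. Treatment: 30 min, room temperature. Detection: 1 h with labelled cAMP and anti-cAMP cryptate. Concentration-response over 15 points, three replicates.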

[9] = qHTS assay to identify small molecule agonists of the hypoxia (HIF-1) signaling pathway - cell viability counter screen (AID 1224844; calls by dose curve; also: nearly all actives have a fitted effect of over 50% in size; also: potency is read from the fitted curve at half-maximal effect)
How it was run: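 Same wells as the HIF-1 reporter screen; ME-180 cells carrying HRE-bla, 17 hr treatment at 37C; CellTiter-Glo luminescence read after 30 min at room temperature.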

[10] = molecular target: Nuclear receptor subfamily 1 group I member 3 (Homo sapiens) (UniProt Q14994); assay: qHTS assay to identify small molecule agonists of the constitutive androstane receptor (CAR) signaling pathway (AID 1224839); also: nearly all actives have a fitted effect of over 15% in size; also: potency is read from the fitted curve at half-maximal effect
How it was run: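 Readout: firefly luciferase luminescence via ONE-Glo. System: HepG2 double-stable for hCAR and CYP2B6-2.2kb. Conditions: 15-point compound titration, PK11195 at 0.75 uM final, 24 h incubation.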

Measured: Potency

c1cc(C(c2ccc(OCC3CO3)cc2)C(c2ccc(OCC3CO3)cc2)c2ccc(OCC3CO3)cc2)ccc1OCC1CO1 (centres undefined)
active: [1] 16.5 µM
79.8 µM (active) and inactive: [6]
not listed: [10]
inactive: all other assays above

CC[C@H]1CN2CCc3cc(OC)c(OC)cc3[C@@H]2C[C@@H]1C[C@H]1NCCc2cc(OC)c(OC)cc21
inactive: [1] | [10] | [9]
active: [2] 24.4 nM and 150 nM | [3] 27.4 nM and 133 nM | [4] 54.6 nM and 237 nM | [5] 24.4 nM and 168 nM

BrC1CCC(Br)C(Br)CCC(Br)C(Br)CCC1Br (centres undefined)
active: [4] 21.6 µM and 25.9 µM | [6] 30.5 µM
not listed: [5] | [8]
inactive: all other assays above

Cc1ccnc2c1NC(=O)c1cccnc1N2C1CC1
not listed: [6] | [7]
inactive: all other assays above

CC(C)CCOC(=O)c1ccc(N(C)C)cc1
active: [1] 3.47 µM | [10] 13.3 µM | [7] 10.6 µM
inactive: all other assays above

CCCCCCC(O)CCCCCCCCCCC(=O)O (centres undefined)
inactive: all assays above

CCOC(=O)C(C)C(C)=O (centres undefined)
not listed: [10]
inactive: all other assays above

COc1ccc(Cc2cnc(N)nc2N)cc1OC
inactive: all assays above

Cc1ccc(S(=O)(=O)Oc2ccc(N=Nc3ccc(-c4ccc(N=Nc5c(O)ccc6cc(S(=O)(=O)O)cc(S(=O)(=O)O)c56)c(C)c4)cc3C)cc2)cc1
inactive: [4] | [10] | [7] | [9]
active: [1] 63.5 µM and 23.2 µM | [2] 27.4 µM and 20 µM | [3] 27.4 µM and 31.6 µM | [5] 19.4 µM and 20 µM | [6] 17.3 µM

Cc1cc(C2(c3cc(C)c(O)cc3C)OS(=O)(=O)c3ccccc32)c(C)cc1O
active: [1] 35.6 µM | [2] 24.3 µM and 27.3 µM | [3] 24.3 µM and 19.3 µM | [5] 19.3 µM
inactive: [4] | [7] | [8] | [9]
34.4 µM (active) and inactive: [6]

COc1ccc(COC(C)=O)cc1
inactive: all assays above

CCC(CO)(CO)COCC(CC)(CO)CO
inactive: all assays above

CC(C)(C)NCC(O)COc1ccccc1OCC1CCCO1 (centres undefined)
not listed: [10]
inactive: all other assays above

C=CC(=O)OCCCCCCCC
active: [6] 13.7 µM
not listed: [8]
inactive: all other assays above

CC1COC(=O)O1 (centres undefined)
inactive: all assays above

CC(C)CCOCc1ccccc1
inactive: all assays above

O=C(Oc1ccccc1)c1ccccc1O
active: [1] 31.9 µM and 22.4 µM
not listed: [6] | [7] | [8]
inactive: all other assays above

O=Cc1ccc(Cl)cc1
not listed: [10]
inactive: all other assays above

c1cnc2cc3c(cc2n1)C1CNCC3C1
not listed: [8]
inactive: all other assays above

N[C@@H]1CONC1=O
inactive: all assays above

CC(C)(O)CCC(C)(C)O
not listed: [10]
inactive: all other assays above

CCN1CCCC1CNC(=O)c1cc(S(=O)(=O)CC)c(N)cc1OC (centres undefined)
not listed: [10]
inactive: all other assays above

O=c1n(CC2CO2)c(=O)n(CC2CO2)c(=O)n1CC1CO1 (centres undefined)
inactive: [1] | [10] | [8] | [9]
active: [2] 54.2 µM and 61.1 µM | [3] 60.8 µM and 54.5 µM | [4] 76.5 µM and 61.1 µM

CC(COc1ccccc1)N(CCCl)Cc1ccccc1 (centres undefined)
active: [10] 27.6 µM and 8.63 µM and 10.6 µM
inactive: [1] | [2] | [3] | [4] | [5]
49.5 µM (active) and inactive: [9]

Cc1cccc(O)c1C
not listed: [8]
inactive: all other assays above

c1ccc2n[nH]nc2c1
not listed: [6] | [7] | [8]
inactive: all other assays above

C=CS(=O)(=O)O
not listed: [10]
inactive: all other assays above

O=C(O)Cn1cnnn1
not listed: [8]
inactive: all other assays above

O=C(O)CCc1ccccc1
not listed: [8]
inactive: all other assays above

CC(=O)OCCOCCOCCOC(C)=O
not listed: [6] | [7] | [8]
inactive: all other assays above

O=C(Cl)c1cccc(C(=O)Cl)c1
not listed: [6] | [7]
inactive: all other assays above

CCC(C)(Oc1ccc(C2(c3ccc(OC(C)(CC)C(=O)O)cc3)CCCCC2)cc1)C(=O)O (centres undefined)
inactive: all assays above

O=S(=O)(O)c1ccc2nc(-c3ccccc3)[nH]c2c1
active: [1] 19 µM and 12.3 µM | [9] 18.6 µM and 10.7 µM
inactive: all other assays above

C1COC(NC(C2CC2)C2CC2)=N1
not listed: [9]
inactive: all other assays above

CC1=C(C=O)C(C)(C)CC=C1
inactive: all assays above

O=C1NCC2(CCN(CCc3ccccc3)CC2)O1
not listed: [6] | [7]
inactive: all other assays above

O=C1CC2(CCCC2)CC(=O)N1CCCCN1CCN(c2ncccn2)CC1
19.3 µM (active) and inactive: [6]
4.36 µM (active) and inactive: [9]
inactive: all other assays above

CC[C@@H](N)CO
not listed: [2]
inactive: all other assays above

c1ccc2c(c1)CCCC2C1=NCCN1 (centres undefined)
inactive: [1] | [2] | [3] | [5] | [8] | [9]

COC(c1ccccc1)(c1ccccc1)[C@H](Oc1nc(C)cc(C)n1)C(=O)O
not listed: [2]
inactive: all other assays above

NC(N)=Nc1nc(CSCC/C(N)=N/S(N)(=O)=O)cs1
not listed: [4] | [8] | [10]
inactive: all other assays above

CCn1cc(C(=O)O)c(=O)c2cc(F)c(N3CCNC(C)C3)c(F)c21 (centres undefined)
not listed: [2]
inactive: all other assays above
